Measurements taken from the supplement of paper PMC3334620.
In all, about 33,000 sequences were measured (“E-score (-0.5 to 0.5)”: median about -0.032, highest 2% from about 0.36 on). Only a selection was taken, and the highest values are over-represented in it overall.

Molecular target: T1, Sko1 (UniProt Q02100)
T1 sequence: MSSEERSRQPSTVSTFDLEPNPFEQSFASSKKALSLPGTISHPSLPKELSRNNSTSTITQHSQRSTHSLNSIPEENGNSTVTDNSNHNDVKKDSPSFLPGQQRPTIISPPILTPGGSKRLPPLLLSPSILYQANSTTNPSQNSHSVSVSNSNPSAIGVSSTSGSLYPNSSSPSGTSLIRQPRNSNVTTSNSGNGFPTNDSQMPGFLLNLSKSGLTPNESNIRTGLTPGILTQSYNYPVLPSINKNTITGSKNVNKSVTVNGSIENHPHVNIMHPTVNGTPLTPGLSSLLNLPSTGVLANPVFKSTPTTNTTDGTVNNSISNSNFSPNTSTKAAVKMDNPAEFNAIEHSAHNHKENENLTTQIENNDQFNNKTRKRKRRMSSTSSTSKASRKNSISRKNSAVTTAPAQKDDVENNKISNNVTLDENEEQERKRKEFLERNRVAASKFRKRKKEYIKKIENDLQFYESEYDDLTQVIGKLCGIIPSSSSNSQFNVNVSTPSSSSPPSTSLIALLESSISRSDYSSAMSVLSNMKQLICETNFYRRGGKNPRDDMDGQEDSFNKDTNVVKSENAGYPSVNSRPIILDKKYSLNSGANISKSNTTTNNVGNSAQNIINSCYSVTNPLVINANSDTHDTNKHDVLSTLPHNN
Assay: PBM E-score (8-mer binding enrichment) (E-score (-0.5 to 0.5)); higher = stronger / more preferred TF binding
Conditions: protein concentration: 200 nM; construct: GST-full length
Method in brief: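 Universal all-10-mer Agilent arrays, fresh or stripped once, were converted to double-stranded form by primer extension. GST-tagged yeast transcription factors from PURExpress in vitro transcription/translation, full-length or DNA-binding domain only, were applied at about 100-200 nM and detected with fluorescent anti-GST. After masliner normalisation, the Universal PBM Analysis Suite scored each ungapped eight-base word together with its reverse complement by E-score.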

| Sequence | PBM E-score |
| --- | --- |
| CCTTAAAA | 0.101 |
| GGTCGTCA | 0.38 |
| AGTTACGC | 0.317 |
| ACGTACTG | 0.412 |
| CTTGTTAC | 0.094 |
| TCTACGCA | 0.32 |
| CCGTTATC | -0.00855 |
| GTAATTAA | 0.237 |
| CGATGGGA | -0.0417 |
| ACTGACGG | -0.104 |
| CCACACAG | -0.208 |
| ACATCAAG | 0.242 |
| ACTTTACG | 0.379 |
| GTAGAGGA | -0.194 |
| AAGGCACG | 0.132 |
| ACGACGAA | 0.25 |
| CTTACATC | 0.202 |
| AAGACGCG | -0.115 |
| CGTATACG | 0.393 |
| AATTGCGA | 0.0547 |
| CACGTCGG | 0.183 |
| CTCGTCAC | 0.38 |
| GACGTCCC | 0.217 |
| GGCGTAGA | 0.118 |
| AGGTCACT | -0.0104 |

| Sequence | PBM E-score |
| --- | --- |
| GCAAACGA | 0.136 |
| AATACTTA | 0.178 |
| ATCGCCAA | -0.119 |
| ACGTGTCT | 0.381 |
| ATAATACC | 0.138 |
| CGTCAACG | 0.389 |
| ACGTTATA | 0.426 |
| GCTATGAC | 0.364 |
| ATGTAATC | 0.313 |
| CAAACGTC | 0.329 |
| GTTCTTTA | 0.175 |
| ATTTTACG | 0.383 |
| AGTACGTA | 0.474 |
| GTGAGCCA | -0.0673 |
| CAATAGCA | -0.132 |
| ATGATGAA | 0.321 |
| CCGTAGAC | -0.135 |
| ACTGACGC | 0.334 |
| AACGTACA | 0.303 |
| CTCGGTAC | -0.0539 |
| AATACGTC | 0.464 |
| ACGCCAAG | -0.0349 |
| CCTACGTC | 0.427 |
| CTCTTACA | -0.0812 |
| AGTCATAC | 0.262 |

| Sequence | PBM E-score |
| --- | --- |
| CGTCATCA | 0.489 |
| CAATGACC | 0.0293 |
| AGGTGTAT | 0.075 |
| CATCCTAA | 0.173 |
| AACTGACG | 0.363 |
| ACGTATTC | 0.471 |
| GGAAGCTA | -0.135 |
| TGGCCCAA | -0.0707 |
| AAGATGCT | -0.0361 |
| AGTGCGTG | 0.152 |
| GAGATCAC | 0.00833 |
| GGACGTTA | 0.251 |
| ATTCTTGC | 0.0625 |
| AACGCACA | 0.161 |
| CTACGCAG | 0.274 |
| ACAACGTA | 0.416 |
| AGTCATAG | -0.0111 |
| CGTATTTA | 0.419 |
| ATATTACC | 0.251 |
| ATGACGGC | 0.285 |
| CAGACGTA | 0.387 |
| CACGTTAC | 0.305 |
| CCACGCAG | 0.057 |
| ACCCGTAA | -0.00679 |
| ACACGGGT | -0.189 |

| Sequence | PBM E-score |
| --- | --- |
| ACGTCCTC | 0.206 |
| GGCGCACC | -0.36 |
| CACAGTCA | -0.095 |
| CTCACGTA | 0.356 |
| AAGCGTAG | -0.0528 |
| GAAACGTC | 0.385 |
| ACACTCCT | -0.189 |
| CAGGCCGA | -0.182 |
| AAAGCTTA | 0.141 |
| GTGCGTCA | 0.456 |
| GGAACGGA | -0.185 |
| GGGCCAGA | -0.278 |
| GCGGTTAA | -0.186 |
| CGTAATTA | 0.439 |
| ACCGTATG | 0.105 |
| ACTACGCC | -0.00632 |
| GTCGTGTA | 0.169 |
| ATCTGGGA | -0.147 |
| GGTCGTTA | -0.0165 |
| AGACGTCC | 0.281 |
| GTAGGCTA | 0.0728 |
| ATAACGTG | 0.377 |
| CACGTGAG | 0.344 |
| CGTCACCC | 0.409 |
| ACCGAGGC | -0.319 |

| Sequence | PBM E-score |
| --- | --- |
| ACGTTCGG | 0.0529 |
| GGTTGCCA | -0.215 |
| CGGAGAGA | -0.15 |
| GAGATGAC | 0.254 |
| GCGACGTA | 0.413 |
| CTGACATA | 0.266 |
| CAAGTCGC | -0.173 |
| ATGTATGG | 0.0987 |
| GCAAGTCA | 0.00337 |
| GGTAATGA | 0.115 |
| ACCCGAGC | -0.224 |
| CCGTCGAC | -0.145 |
| AAGCGTAA | 0.241 |
| GGCAGCAC | -0.103 |
| TTACAGAA | -0.0258 |
| GGGTCATA | -0.0307 |
| ATGGCTCC | -0.249 |
| CAGAAGAA | 0.0487 |
| CATTGAGG | -0.021 |
| AATGACTA | 0.0941 |
| CATGACAA | -0.00914 |
| ATCACATA | 0.3 |
| GAAGCACC | -0.0674 |
| GATTACGC | 0.425 |
| GACCAGCA | -0.185 |

| Sequence | PBM E-score |
| --- | --- |
| AGACTACG | 0.136 |
| GGCGTACC | -0.0685 |
| CCACGCAA | 0.308 |
| AGCGTATG | -0.0197 |
| CTACGAAA | 0.214 |
| TAACGTTA | 0.302 |
| ATCATACG | 0.365 |
| AAACGTGG | 0.213 |
| GATCCACA | -0.0832 |
| AACGTCCT | 0.0619 |
| CTGCTACA | -0.0447 |
| GTACGTAA | 0.487 |
| ACGTCTTC | 0.389 |
| ACGTTTAT | 0.388 |
| ACATACGT | 0.459 |
| GGTAAATA | 0.0846 |
| GCGCCCGC | -0.165 |
| CAGTAAGA | 0.0474 |
| CCAAAACG | 0.171 |
| CCTGACGC | 0.0655 |
| CCACCAAG | -0.374 |
| CTAGGGTA | -0.161 |
| CTGACGTC | 0.482 |
| CCGTAGCA | -0.064 |
| CATTTGTC | 0.0524 |

| Sequence | PBM E-score |
| --- | --- |
| GAGCTCCA | -0.129 |
| ACGTGGGC | 0.347 |
| AGTATGAA | 0.0617 |
| GTGACGGA | 0.174 |
| TACGTTCA | 0.374 |
| AAAGAACT | -0.0725 |
| CCTATGTA | -0.0157 |
| CCTAGGCA | -0.257 |
| GCAATGAC | 0.374 |
| AAGTTTGC | 0.0635 |
| CCAAACCG | -0.149 |
| ACTTTCAA | 0.0541 |
| GCAGTCAA | -0.262 |
| ATACGCGA | 0.281 |
| CAAACCAA | -0.0239 |
| ATCGTCGC | 0.0155 |
| CTAATTAC | 0.323 |
| CCGTAGTA | -0.0427 |
| ATTGACTA | -0.0436 |
| TGACATCA | 0.466 |
| CTTCGTCC | -0.226 |
| CCGTTTTA | -0.00533 |
| GACACGTA | 0.44 |
| CCTTACCC | -0.149 |
